In PubChem BioAssay (NCATS) one finds Potency and outcome data, which are given here for 33 compounds.

Records with an inconclusive call do not appear. The source made the active and inactive calls. Calls follow the shape of the dose curve; as a rule, active = well fitted curve in the direction sought with a large enough effect; inconclusive = small, poorly fitted or top-dose-only effect, or another doubt; inactive = no such curve, though single readings can be large; an effect the other way counts as inactive or inconclusive.

The target in test [1] is Glutaminase kidney isoform, mitochondrial (Homo sapiens) (UniProt O94925). Kind of test: qHTS for Inhibitors of Glutaminase (GLS): LOPAC Validation (AID 624146). Also: nearly all actives have a fitted effect of over 60% in size. Also: potency is read from the fitted curve at half-maximal effect. The method in brief: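 Compounds were pin-transferred onto hKGA, after which L-glutamine (1 mM solution) and a detection mix of glutamate oxidase, HRP and Amplex Red were added. Initial and 30 min RT fluorescence reads were collected.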

A short description of test [2]: qHTS of Trypanosoma Brucei Inhibitors: LOPAC Validation (AID 624147). The essentials:
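In this concentration-response screen, enzyme-free wells defined baseline while DMSO plates tracked drift. Each reaction combined TbPYK, substrate, compound and 130 uM ADP for 45 min at room temperature. Kinase-Glo Plus luminescence gave the signal.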
Background: Quantitative high-throughput screening tests each substance at several concentrations.

The target in test [3] is Glucagon-like peptide 1 receptor (Homo sapiens) (UniProt P43220). Kind of test: qHTS of GLP-1 Receptor Agonists: LOPAC Validation (AID 624148).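 Also: higher luminescence signal means agonism.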 The method in brief: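 HEK293 cells stably co-expressing a cAMP-responsive luciferase reporter and a hypersensitive GLP-1R were plated 12 h at 37 °C and exposed to compounds for 4-6 hr at 37 °C, 5% CO2. Luminescence was read 12 min after adding detection reagent.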

Test [4] in a line: qHTS of Nrf2 Activators: LOPAC Validation (AID 624149). The essentials: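 Cells (AREc32_Fluc) are plated at 1000 per well in OPTI-MEM containing 5% FBS and left overnight. Compounds are pinned in and incubated 24 hr at 37 deg C, and firefly luciferase is detected with Steady-Glo.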
Test [5] is described as follows: HTS Assay for Allosteric Antagonists of the Human D2 Dopamine Receptor: Hit Validation in HTRF (AID 624455). Also: potency is read from the fitted curve at half-maximal effect.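 Also: stable D1 dopamine receptor cell line scored for blocking the D1 response.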 The method in brief: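 Inhibition of the D1-mediated response is measured by HTRF in cells that stably express the D1 dopamine receptor. Compounds reaching this step are hits from calcium-flux antagonism testing at EC80 dopamine in inducible Hek293 Trex D2 cells.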
In general terms: TR-FRET usually uses a lanthanide donor and a delayed reading to cut background.

Glucagon-like peptide 1 receptor (Homo sapiens), sequence (P43220 whole entry, looked up): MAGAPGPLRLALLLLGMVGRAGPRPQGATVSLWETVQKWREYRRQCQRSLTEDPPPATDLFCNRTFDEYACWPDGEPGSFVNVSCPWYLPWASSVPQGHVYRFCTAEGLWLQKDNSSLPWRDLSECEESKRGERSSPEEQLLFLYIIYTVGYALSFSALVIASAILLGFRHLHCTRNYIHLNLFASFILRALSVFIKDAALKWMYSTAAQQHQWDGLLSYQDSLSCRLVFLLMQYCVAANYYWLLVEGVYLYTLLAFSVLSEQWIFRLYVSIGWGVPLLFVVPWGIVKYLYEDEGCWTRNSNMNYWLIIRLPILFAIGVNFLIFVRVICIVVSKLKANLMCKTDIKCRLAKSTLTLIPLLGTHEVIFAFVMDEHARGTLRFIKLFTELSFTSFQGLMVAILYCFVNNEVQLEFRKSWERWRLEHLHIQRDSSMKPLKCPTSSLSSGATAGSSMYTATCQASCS
Glutaminase kidney isoform, mitochondrial (Homo sapiens), sequence (O94925 whole entry, looked up, canonical isoform): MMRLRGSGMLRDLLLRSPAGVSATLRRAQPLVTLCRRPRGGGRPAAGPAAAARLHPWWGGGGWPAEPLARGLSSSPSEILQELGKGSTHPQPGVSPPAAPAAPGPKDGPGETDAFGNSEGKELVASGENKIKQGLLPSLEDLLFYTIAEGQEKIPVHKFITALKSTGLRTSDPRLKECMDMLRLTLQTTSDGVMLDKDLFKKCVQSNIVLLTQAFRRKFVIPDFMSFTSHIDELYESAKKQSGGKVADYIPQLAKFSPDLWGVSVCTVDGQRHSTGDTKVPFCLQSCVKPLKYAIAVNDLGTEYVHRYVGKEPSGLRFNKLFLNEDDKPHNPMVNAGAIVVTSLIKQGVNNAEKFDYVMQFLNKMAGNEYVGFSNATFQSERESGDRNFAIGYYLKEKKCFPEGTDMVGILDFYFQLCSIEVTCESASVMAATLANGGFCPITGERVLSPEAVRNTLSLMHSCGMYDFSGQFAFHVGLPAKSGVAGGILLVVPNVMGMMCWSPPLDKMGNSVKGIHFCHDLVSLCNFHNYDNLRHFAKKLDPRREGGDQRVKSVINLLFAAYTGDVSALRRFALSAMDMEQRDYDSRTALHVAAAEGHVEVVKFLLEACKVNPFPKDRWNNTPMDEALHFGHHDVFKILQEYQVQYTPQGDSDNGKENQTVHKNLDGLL

As to `Cc1ccc(S(=O)(=O)NC(=O)NN2CCCCCC2)cc1`, the Potency in test [1] is 10 µM (active). In addition, the compound was called inactive in test [2], in test [3] and in test [4]. In test [5], the Potency result was “inactive”.

On to `NC(N)=N/N=C/c1c(Cl)cccc1Cl`, for which the Potency entry in test [1] and in test [5] was “inactive” throughout. For the same compound, the call in test [2], in test [3] and in test [4] was inactive.

On to `CC(C)(Oc1ccc(CCNC(=O)c2ccc(Cl)cc2)cc1)C(=O)O`, for which the Potency result in test [1] and in test [5] was “inactive” throughout. Further, the compound was called inactive in test [2], in test [3] and in test [4].

Take `CN(C)C/C=C(/c1ccc(Br)cc1)c1cccnc1`: the Potency result in test [1] and in test [5] was “inactive” each time. Further, the compound was called inactive in test [2], in test [3] and in test [4].

For `CN(C)CCOC(=O)COc1ccc(Cl)cc1`, the Potency result in test [1] and in test [5] was “inactive” each time. For the same compound, the compound was classed as inactive in test [2], in test [3] and in test [4].

Consider `Cc1nnc(SCC2=C(C(=O)O)N3C(=O)[C@@H](NC(=O)Cn4cnnn4)[C@H]3SC2)s1`, for which the Potency result in test [1] and in test [5] was “inactive” each time. Further, the call in test [2], in test [3] and in test [4] was inactive.

With `COc1ccc(CN(CCN(C)C)c2ccccn2)cc1`, the Potency result in test [1] and in test [5] was “inactive” each time. Further, the compound was called inactive in test [2], in test [3] and in test [4].

For the compound `CCCCNc1ccc(C(=O)OCCN(C)C)cc1`, the Potency result in test [1] and in test [5] was “inactive” each time. For the same compound, the result in test [2], in test [3] and in test [4] was inactive.

In the case of `Cc1nc2ccccn2c(=O)c1CCN1CCC(C(=O)c2ccc(F)cc2)CC1`, the Potency entry in test [1] and in test [5] was “inactive” in each case. In addition, the compound was classed as inactive in test [2], in test [3] and in test [4].

As for `CCCCCN(CCCCC)C(=O)C(CCC(=O)O)NC(=O)c1ccc(Cl)c(Cl)c1` (stereo not drawn), the Potency result in test [1] and in test [5] was “inactive” throughout. Further, the outcome in test [2], in test [3] and in test [4] was inactive.

As to `CCn1ccnc1CC1COc2ccccc2O1` (stereo not drawn), the Potency entry in test [1] and in test [5] was “inactive” throughout. In addition, the compound was called inactive in test [2], in test [3] and in test [4].

In the case of `O=C(CCCN1CCC(O)(c2cccc(C(F)(F)F)c2)CC1)c1ccc(F)cc1`, the Potency result in test [1] and in test [5] was “inactive” throughout. The compound was classed as inactive in test [2], in test [3] and in test [4].

Regarding `NC(=O)c1cn(Cc2c(F)cccc2F)nn1`, the Potency result in test [1] and in test [5] was “inactive” throughout. Moreover, the result in test [2], in test [3] and in test [4] was inactive.

For `O=C1NCN(c2ccccc2)C12CCN(CCCC(c1ccc(F)cc1)c1ccc(F)cc1)CC2`, the Potency entry in test [1] and in test [5] was “inactive” in each case. Moreover, the result in test [2], in test [3] and in test [4] was inactive.

Consider `CN=C(NC#N)NCCSCc1nc[nH]c1C`, for which the Potency result in test [1] and in test [5] was “inactive” each time. The call in test [2], in test [3] and in test [4] was inactive.

Turning to `CCc1cccc(N(C)C(N)=Nc2cccc3ccccc23)c1`, the Potency result in test [1] and in test [5] was “inactive” throughout. In addition, the compound was classed as inactive in test [2], in test [3] and in test [4].

With `COCCc1ccc(OCC(O)CNC(C)C)cc1` (stereo not drawn), the Potency result in test [1] and in test [5] was “inactive” throughout. Also, the outcome in test [2], in test [3] and in test [4] was inactive.

For the compound `OC(CCN1CCCCC1)(c1ccccc1)C1CCCCC1` (stereo not drawn), the Potency entry in test [1] and in test [5] was “inactive” throughout. Besides, the call in test [2], in test [3] and in test [4] was inactive.

On to `c1ccc2c(c1)CCCC2C1=NCCN1` (stereo not drawn), for which the Potency entry in test [1] and in test [5] was “inactive” throughout. Also, the compound was classed as inactive in test [2], in test [3] and in test [4].

Turning to `CC(=O)[C@@]1(O)CC[C@H]2[C@@H]3CCC4=CC(=O)CC[C@]4(C)[C@H]3CC[C@@]21C`, the Potency entry in test [1] and in test [5] was “inactive” throughout. Further, the compound was classed as inactive in test [2], in test [3] and in test [4].

Turning to `CC(=O)OCC1=C(C(=O)O)N2C(=O)[C@@H](NC(=O)Cc3cccs3)[C@H]2SC1`, the Potency entry in test [1] and in test [5] was “inactive” each time. Besides, the call in test [2], in test [3] and in test [4] was inactive.

As to `CN1CCN(CC(=O)N2c3ccccc3C(=O)Nc3cccnc32)CC1`, in test [1], the Potency entry is “inactive”. Besides, the outcome in test [2], in test [3] and in test [4] was inactive. The Potency in test [5] was 3.66 µM (active).

On to `C=CCc1ccccc1OCC(O)CNC(C)C` (stereo not drawn), for which the Potency result in test [1] and in test [5] was “inactive” throughout. Moreover, the compound was classed as inactive in test [2], in test [3] and in test [4].

As to `CCCC(C(=O)OCCN(CC)CC)(c1ccccc1)c1ccccc1`, the Potency result in test [1] and in test [5] was “inactive” each time. Besides, the compound was classed as inactive in test [2], in test [3] and in test [4].

For `Fc1ccc(C(c2ccc(F)cc2)N2CCN(C/C=C/c3ccccc3)CC2)cc1`, the Potency entry in test [1] and in test [5] was “inactive” each time. Besides, the compound was classed as inactive in test [2], in test [3] and in test [4].

With `Nc1nc(N)c2nc(-c3ccccc3)c(N)nc2n1`, the Potency entry in test [1] and in test [5] was “inactive” each time. Further, the call in test [2], in test [3] and in test [4] was inactive.

As for `C[C@]12C=CC(=O)C=C1CC[C@H]1[C@@H]3C[C@@H](O)[C@](O)(C(=O)CO)[C@@]3(C)C[C@H](O)[C@@]12F`, the Potency result in test [1] and in test [5] was “inactive” throughout. Further, the compound was classed as inactive in test [2], in test [3] and in test [4].

With `COc1ccc2c(c1OC)C(=O)O[C@@H]2[C@H]1c2c(cc3c(c2OC)OCO3)CCN1C`, the Potency entry in test [1] and in test [5] was “inactive” throughout. Also, the result in test [2], in test [3] and in test [4] was inactive.

With `CC(=O)Nc1nnc(S(N)(=O)=O)s1`, the Potency result in test [1] and in test [5] was “inactive” each time. The call in test [2], in test [3] and in test [4] was inactive.

Take `C[C@]12CCC(=O)C=C1CC[C@@H]1[C@@H]2CC[C@@]2(C)[C@H]1CC[C@]2(O)C(=O)CO`: the Potency result in test [1] and in test [5] was “inactive” in each case. The call in test [2], in test [3] and in test [4] was inactive.

Take `CC(C)NNC(=O)c1ccncc1`: the Potency result in test [1] and in test [5] was “inactive” each time. Besides, the result in test [2], in test [3] and in test [4] was inactive.

`C#CCN(C)CCCOc1ccc(Cl)cc1Cl`: the Potency entry in test [1] and in test [5] was “inactive” in each case. Besides, the call in test [2], in test [3] and in test [4] was inactive.

Turning to `CN(C)C(=O)Oc1ccc[n+](C)c1`, the compound was classed as inactive in test [2], in test [3] and in test [4].
